This is a sample that favours compounds with a hit; in the whole collection about 3.2% have one here.
Sm TGR block = S. mansoni TGR enzyme inhibition | purified TGR, DTNB reduction, TNB absorbance 405 nm | Q962Y6 | actives 3% (n = 360,000) | AID 485364 | Potency, µM (titrated, usually from 114 µM), for the others: at the top dose activity change, negative = inhibition, usual class: inhibitors; further: nearly all actives have a fitted effect of over 60% in size
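Kinetic colorimetric format: TGR-catalysed, NADPH-driven DTNB reduction monitored via TNB absorbance. Enzyme dispensed at 20 nM; compound exposure 15 min at room temperature before reaction start.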
LmPK inhibitor = LmPK (Leishmania mexicana) enzyme inhibition. Q27686. purified LmPK, Kinase-Glo ATP luminescence, 1 h. Potency, µM (doses to about 57.5 µM), for inactives: top-dose activity change, negative = inhibition, usual class: inhibitors. actives 0.37% (n = 290,000)
Target sequence (Q27686 whole entry, looked up): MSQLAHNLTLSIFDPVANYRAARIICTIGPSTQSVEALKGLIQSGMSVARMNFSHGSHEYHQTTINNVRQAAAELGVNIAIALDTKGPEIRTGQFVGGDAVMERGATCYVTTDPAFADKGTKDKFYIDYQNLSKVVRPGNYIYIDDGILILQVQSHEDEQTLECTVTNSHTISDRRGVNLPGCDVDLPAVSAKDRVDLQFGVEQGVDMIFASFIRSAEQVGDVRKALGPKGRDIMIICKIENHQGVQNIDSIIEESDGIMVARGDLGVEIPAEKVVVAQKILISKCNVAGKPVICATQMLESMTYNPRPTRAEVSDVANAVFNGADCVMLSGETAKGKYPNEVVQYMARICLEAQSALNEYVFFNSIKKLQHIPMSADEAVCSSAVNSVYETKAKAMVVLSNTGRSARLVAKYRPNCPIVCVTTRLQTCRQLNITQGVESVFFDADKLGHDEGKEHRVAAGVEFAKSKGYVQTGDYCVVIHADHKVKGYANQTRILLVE
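Kinase-Glo luminescence read after 1 h RT reaction of 0.1 nM LmPK with 0.5 mM PEP and 0.1 mM ADP. Activity scaled between uninhibited and enzyme-free controls.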
AMA1-RON2 inh = inhibitors of Plasmodium falciparum AMA1-RON2 interaction; Potency, µM (doses to about 58.2 µM), inactives show top-dose activity change, negative = inhibition, most hits filed as inhibitors; AID 720542; AlphaScreen AMA1-biotinylated RON2 peptide binding; actives 0.2% (n = 360,000);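 further: 0% = vehicle wells and -100% = peptide control; nearly all actives have a fitted effect of over 45% in size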
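AMA1 (3D7) with his tag at 25 nM final met compounds first, then biotinylated RON2 peptide at 25 nM; detection used donor plus acceptor beads, 10 µg/mL apiece, read by AlphaScreen after 30 min at room temperature.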
TbPYK inhibitor = blocks Trypanosoma brucei pyruvate kinase; TbPYK enzyme, Kinase-Glo Plus ATP luminescence, 45 min; Potency, µM (top dose mostly 76.8 µM), inactives show top-dose activity, negative = inhibition, usual class: inhibitors; actives 0.12% (n = 410,000); further: nearly all actives have a fitted effect of over 50% in size
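Screened from lowest to highest concentration, compounds were pinned into TbPYK/substrate mixtures, and ADP (130 uM final) was added. Plates sat at room temperature for 45 min prior to Kinase-Glo Plus detection by luminescence.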
RE007 growth inh = less growth of the S. pombe RE007 Vpr strain | actives 0.21% (n = 360,000) | Potency, µM (titrated, usually from 92.2 µM), without a hit: at the highest dose activity change, negative = less growth, actives largely listed as inhibitors | S. pombe RE007 Vpr strain, BacTiter-Glo ATP luminescence, 24 h; active means well fitted falling curve with a large enough effect; inconclusive means small, poorly fitted or top-dose-only effect; inactive means no such curve, though single readings can be large or run the other way; further: nearly all actives have a fitted effect of over 50% in size
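Fission yeast strain RE007, carrying one chromosomally integrated HIV-1 vpr copy, was seeded at OD 0.01 in PMG+AL medium with 23 nL pinned compound. After 24 h at 30 °C and 99% humidity, viability was read by BacTiter-Glo luminescence.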
Numbers without * were called inactive; ? = inconclusive; nt = not tested or not shown; [ ] = remark or other dose. Unless noted, the call rests on the fitted dose curve; in most records, active means well fitted curve in the direction sought with a large enough effect; inconclusive means small, poorly fitted or top-dose-only effect, or another doubt; inactive means no such curve, though single readings can be large; an effect the other way counts as inactive or inconclusive. Unless noted, on the % scale 0 is the no-effect control and ±100 the full control effect; potency means the concentration at half of the fitted maximal effect.

SMILES	Sm TGR block	LmPK inhibitor	AMA1-RON2 inh	TbPYK inhibitor	RE007 growth inh
CCC(=O)OC1=C(C(C)=O)N(Cc2ccccc2)S(=O)(=O)c2ccccc21	-29.1%	nt	nt	5.8%	nt
COc1ccc(OCc2cccc(C(=O)O)c2)cc1	1.5%	15.8µM*	-10.1%	-19.0%	-18.3%
CCOC(=O)C1=C(COC(=O)/C=C/c2ccccc2)NC(=O)NC1C (stereo not drawn)	-14.3%	nt	-5.6%	0.2%	-7.6%
Cc1ccc(NC(=O)Cn2ncn3c(cc4ccccc43)c2=O)cc1C	-0.4%	nt	nt	-11.2%	nt
Cc1ccc(CNC(=O)c2cc(=O)c3cc(C)c(C)cc3o2)cc1	11.9%	nt	nt	-1.8%	nt
Cc1ccc(N2C(=O)C3C4C=CC(CNC(=S)Nc5ccc(Cl)cc5)(O4)C3C2=O)cc1 (stereo not drawn)	7.08µM*	2.6%	-10.3%	-19.1%	22.4µM*
COc1ccc(N2C(=O)[C@@H]3[C@H](C2=O)[C@H]2c4ccccc4C=CN2[C@@H]3C(=O)Nc2ccccc2)cc1	0.0%	5.7%	18.1%	0.0%	-8.3%
C=C1C(=O)C=C2CN(C(=O)c3ccccc3)[C@@](Cc3ccc(F)cc3)(C(=O)OC)[C@@H]12	10µM*	-1.9%	13.3%	?	12.5%
CC(=O)N1N=C(c2cccs2)CC1c1cccs1 (stereo not drawn)	-7.8%[57.1 µM]	3.5%	11.9%	1.0%	18.2%
COc1cccc(N2C(=O)CC(Sc3nc(C)cc(C)n3)C2=O)c1 (stereo not drawn)	-19.7%	-2.0%	1.4%	-5.4%	-6.4%
O=P(O)(O)C(O)(Cc1cccnc1)P(=O)(O)O	nt	nt	nt	8.1%	nt
O=C1CC(c2ccccc2)CC2=C1C(c1ccccn1)Nc1ccccc1N2 (stereo not drawn)	-3.8%	4.3%	-8.4%	-9.7%	-8.3%
COc1ccc(NC(=O)C2CCC(CNS(=O)(=O)c3ccc(Br)s3)CC2)c(OC)c1 (stereo not drawn)	0.2%	nt	nt	-0.7%	nt
COc1ccc(C2Nc3cccc4cccc(c34)N2)cc1	nt	-0.6%	-10.7%	-20.4%	-10.0%
CC(=O)c1ccc(Nc2cc(C)nc3nc(Cc4ccc(Cl)cc4)nn23)cc1	-0.8%	nt	nt	-3.5%	nt
O=c1[nH]c2cc3c(cc2cc1CN(Cc1nnnn1C1CCCC1)C1CCCC1)OCCO3	50.1µM*	8.6%	-12.7%	-1.9%	10.1%
COc1cc(NCc2ccc3nc(N)nc(N)c3c2C)cc(OC)c1OC	nt	nt	nt	-6.6%	nt
O=C(/C=C/c1cccc([N+](=O)[O-])c1)NC(=S)Nc1ccccc1C(=O)O	17.8µM*	-6.2%	nt	nt	nt
CC1CCN(S(=O)(=O)c2cc(C(=O)NCCc3ccccc3)n(C)c2)CC1	1.8%	nt	nt	4.5%	nt
COc1cc(/C=N/n2c(C3CCCCC3)n[nH]c2=S)cc(Br)c1O	-12.1%	-25.8%	88.5%	7.94µM*	3.9%
Cc1ccc(NC2=C(N3CCOCC3)C(=O)c3ccccc3C2=O)cc1	?	-19.9%	23.8µM*	-4.1%	?
CCOc1ccc(/C=C/c2nc(C#N)c(N3CCCCC3)o2)cc1	5.1%	nt	nt	2.5%	nt
CCCSc1oc(-c2ccco2)nc1S(=O)(=O)c1ccccc1	56.2µM*	-1.5%	-0.8%	-5.0%	3.1%
CN(CCO)c1cc(N2CCCCC2)c2nonc2c1[N+](=O)[O-]	17.8µM*	0.1%	1.78µM*	12.4%	14.5%
CCOc1ccc(CNC(=O)C2CCN(S(=O)(=O)N3CCCCC3)CC2)cc1	-4.4%	nt	nt	-0.6%	nt
SMILES	Sm TGR block	LmPK inhibitor	AMA1-RON2 inh	TbPYK inhibitor	RE007 growth inh
CCOc1cc(/C=C2/C(=O)ON=C2C)ccc1OCc1ccccc1	50.1µM*	-0.1%	-13.2%	?	-1.0%
COc1ccc2c(c1)c1c(c(=O)n(Cc3ccccc3)c(=O)n1CC(=O)NCc1ccccc1Cl)n2C	-2.1%	nt	nt	2.2%	nt
Cc1ccc(S(=O)(=O)CNC(=O)c2ccccc2)cc1	20µM*	4.3%	0.0%	11.0%	16.4%
Cc1ccc(N2C(=O)C3C4C=CC(CNC(=S)N5CCN(c6ccccn6)CC5)(O4)C3C2=O)cc1 (stereo not drawn)	2.82µM*	0.4%	-5.2%	-10.2%	3.98µM*
O=C(N/N=C/c1oc(O)c2ccccc12)c1ccccc1O	-1.7%	5.5%	97.8%	2.5%	32.3%
CCCCN(CC)Cc1ccc(CNC(=S)Nc2cccc(F)c2)o1	39.8µM*	2.0%	10.6%	2.8%	-27.2%
CCNC(=O)c1ccc(C2SCC(=O)N2Cc2ccco2)cc1 (stereo not drawn)	?	4.2%	-8.4%	2.8%	7.8%
O=C1C(=Cc2ccncc2)CCCc2ccccc21	nt	nt	-9.3%	-3.1%	-24.6%
OC1(c2ccc(F)cc2)CCNC1 (stereo not drawn)	-19.6%	-10.1%	-15.5%	6.4%	-5.0%
O=C(N/N=C\c1ccc2c(c1)OCO2)c1ccco1	1.7%	14.1µM*	11.0%	-21.8%	-27.1%
CCOc1ccc(NCc2nc3ccccc3n2CCOc2ccccc2)cc1	0.7%	-3.3%	14.1µM*	0.3%	?
Cc1ccc(C(=O)N/C(=C\c2ccco2)C(=O)NCCCn2ccnc2)cc1C	2.1%	6.9%	16.8µM*	1.9%	-16.5%
CCc1ccc(C2CC(=O)Nc3cc4c(cc32)OCO4)cc1 (stereo not drawn)	-4.3%	nt	nt	-3.2%	nt
CCOC(=O)CSc1nc2ccccc2n2cnnc12	50.1µM*	4.0%	1.7%	-2.9%	-14.4%
Cc1cccc(N/N=C/c2ccc(O)c(O)c2O)c1	7.08µM*	7.6%	?	-19.5%	15.1%
O=C(CSc1nnc(C2CCCCC2)n1-c1ccccc1)NCc1ccco1	44.7µM*	8.1%	-2.0%	1.2%	16.6%
COc1cccc(N/N=C/c2cccc(Br)c2O)c1	35.5µM*	-6.2%	20.4%	-0.5%	3.8%
O=C(Cc1ccccc1)N/N=C/c1ccc(OC(=O)/C=C\c2ccco2)cc1	35.5µM*	-0.8%	15.4%	-0.1%	6.4%
O=S(=O)(Nc1ccc(O)c2ccccc12)c1cccs1	20µM*	11.2µM*	-8.5%	-16.4%	-9.0%
O=C(NCc1ccc(F)cc1)C1CCN(S(=O)(=O)c2ccc(Cl)cc2)CC1	3.9%	0.9%	12.3%	5.0%	7.7%
CCN1C(=O)CC(N2CCC(C(=O)OC)CC2)C1=O (stereo not drawn)	1.8%	-10.8%	6.5%	3.7%	-19.0%
O=C(COC(=O)CNC(=O)c1ccc(Cl)cc1Cl)Nc1cccc(S(=O)(=O)N2CCCC2)c1	50.1µM*	nt	4.4%	-1.0%	1.9%
COc1ccc(-c2nnc3ccc(SCC(=O)NCc4ccco4)nn23)cc1OC	0.0%	6.7%	-1.5%	0.5%	3.3%
